Rin1-Abl PPI inh – inhibitors of Rin1-Abl protein binding, primary screen, biochemical, TR-FRET | Tyrosine-protein kinase ABL1 (Homo sapiens) + Ras and Rab interactor 1 (Homo sapiens), … | inhibition, % at 7.35 µM | 360,000 tested, 0.4% active | AID 588664, 2011; in the data active means inhibition above about 5%, passing the limit was not always enough
Rpn11 block – Rpn11 (PSMD14) deubiquitinase inhibitors, primary screen, biochemical, fluorescence polarization, uHTS. 26S proteasome non-ATPase regulatory subunit 14 (Homo sapiens), O00487. inhibition, % at 20 µM. 360,000 tested, 0.59% active. human 26S proteasome, Ub4-pepOG fluorescence polarization; 20S core pre-blocked with epoxomicin;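 active means inhibition at 20 µM, scaled to each plate's controls, above about 33%, limit read from the data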
TPT1 inh – Candida albicans TPT1 enzyme inhibitors, primary screen, biochemical, fluorescence polarization. 300,000 tested, 0.81% active. recombinant caTPT1, FP RNA substrate dephosphorylation. AID 1962, 2009. inhibition, % at 5 µM;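 active means inhibition above the mean of all tested compounds plus 3 SD, set per screening campaign, cut at about 24% in these data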;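 further: plate controls were DMSO alone for no effect and ferristatin control at 100 nM for full effect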
IDE inh – human IDE inhibitors in live cells, primary screen, fluorescence polarization, HEK cells, FAbetaB substrate; Insulin-degrading enzyme (Homo sapiens), P14735; FAbetaB cleavage; inhibition, % at 5.59 µM; 320,000 tested, 0.41% active; AID 434962, 2010;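 active means percent inhibition above the average of all tested compounds plus 3 SD, set per screening campaign, cut at about 16% in these data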;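 further: IDE supplied by intact live HEK cells; FP after avidin binding of uncleaved biotin substrate so inhibition keeps polarization high; 0% = DMSO wells and 100% = 60 µM reference IDE inhibitor Ii1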
Target sequence (P14735 whole entry, looked up): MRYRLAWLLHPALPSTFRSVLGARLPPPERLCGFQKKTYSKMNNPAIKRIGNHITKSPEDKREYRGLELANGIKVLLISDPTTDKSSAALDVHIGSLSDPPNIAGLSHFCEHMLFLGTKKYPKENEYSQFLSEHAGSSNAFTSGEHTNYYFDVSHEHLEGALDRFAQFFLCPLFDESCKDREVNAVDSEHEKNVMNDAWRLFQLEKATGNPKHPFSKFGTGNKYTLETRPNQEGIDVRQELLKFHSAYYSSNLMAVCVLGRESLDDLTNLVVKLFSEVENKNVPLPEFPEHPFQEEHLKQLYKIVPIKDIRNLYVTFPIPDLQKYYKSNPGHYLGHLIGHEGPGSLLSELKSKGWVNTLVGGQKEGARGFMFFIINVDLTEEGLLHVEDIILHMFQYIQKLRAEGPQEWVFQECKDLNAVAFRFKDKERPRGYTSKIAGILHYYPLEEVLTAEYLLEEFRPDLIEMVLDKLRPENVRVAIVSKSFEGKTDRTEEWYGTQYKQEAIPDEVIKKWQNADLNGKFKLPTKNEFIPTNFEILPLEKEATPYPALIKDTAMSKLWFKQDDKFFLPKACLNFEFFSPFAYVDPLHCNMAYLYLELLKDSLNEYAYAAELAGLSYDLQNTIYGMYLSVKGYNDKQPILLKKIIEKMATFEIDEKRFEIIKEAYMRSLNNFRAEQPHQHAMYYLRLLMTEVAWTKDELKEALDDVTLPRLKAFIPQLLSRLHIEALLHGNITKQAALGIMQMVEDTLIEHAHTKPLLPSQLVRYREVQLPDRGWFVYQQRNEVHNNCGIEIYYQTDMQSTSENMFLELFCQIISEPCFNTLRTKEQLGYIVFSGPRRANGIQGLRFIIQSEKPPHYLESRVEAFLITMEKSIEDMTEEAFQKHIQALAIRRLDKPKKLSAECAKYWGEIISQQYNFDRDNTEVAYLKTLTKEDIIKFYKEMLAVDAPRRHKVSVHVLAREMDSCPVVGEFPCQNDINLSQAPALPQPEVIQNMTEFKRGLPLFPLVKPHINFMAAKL
Calb FLC – C. albicans growth inhibition with fluconazole, primary screen, CaCi-2 strain, Alamar Blue fluorescence; C. albicans CaCi-2 (fluconazole-resistant clinical isolate) + fluconazole, 48 h; growth inhibition, % (concentration not given with the values); 300,000 tested, 0.57% active; AID 1979, 2009;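 active means growth inhibition above about 58% in most replicates, limit read from the data, passing the limit was not always enough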;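 further: all wells also contain fluconazole at 8 µg/ml as a sub-toxic cotreatment; 0% = median of DMSO wells and 100% = median of geldanamycin control wells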
IDE act – human IDE activators in live cells, primary screen, fluorescence polarization, HEK cells, FAbeta-B substrate. FAbeta-B cleavage; 0% vehicle, 100% cell-free pure enzyme wells. activation, % at 5.96 µM. Insulin-degrading enzyme (Homo sapiens), P14735. 340,000 tested, 0.073% active;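 active means activation above the mean of all tested compounds plus 3 SD, set per screening campaign, cut at about 17% in these data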
Starred values were filed as active, the others as inactive; x = no result given. Hits are enriched below; roughly 2.3% of the tested compounds scored in any of these assays.

SMILES	Rin1-Abl PPI inh	Rpn11 block	TPT1 inh	IDE inh	Calb FLC	IDE act
CN(C)C(=O)c1cn(-c2ccccc2)nc1-c1cccs1	-3	4	-1	-9	106*	-2
O=C(Nc1cccc([N+](=O)[O-])c1)Nc1cnccn1	0	-1	1	0	-1	-5
O=C(Nc1ccccc1N1CCOCC1)c1cc(F)cc(F)c1	-2	-7	-3	1	97*	-1
CCC(C(=O)NC1CCCC1)N(C(=O)Cn1nnc(-c2ccc(C)o2)n1)c1cccc(OC)c1 (configuration not stated)	-2	5	-5	7	-6	-3
Cc1sc2nc(CSCC(=O)N(CCC#N)c3ccccc3)[nH]c(=O)c2c1C	3	42*	23	-3	28	-7
Cc1ccc(C(NC(=O)c2cccc(S(=O)(=O)N3CCN(C)CC3)c2)c2ccccc2)cc1 (configuration not stated)	-3	1	x	-2	x	2
CC(C)/C=C/C(=O)N1CCC(N2CCC(C(=O)NCc3ccccn3)CC2)CC1	0	-13	-13	6	0	4
CN(C)S(=O)(=O)c1cccc(NC(=O)c2cccc(S(=O)(=O)N3CCc4ccccc43)c2)c1	0	4	x	-2	x	2
CN(CC(=O)Nc1cccc2ccccc12)C(=O)c1ccc(F)cc1F	-1	1	x	-1	x	-2
CN(C)CC(O)COc1cc2ccccc2cc1C(=O)N1CCCCC1 (configuration not stated)	2	3	-2	5	103*	4
CCCCn1c(N)c(N(CCOC)C(=O)c2ccc(C)c(S(=O)(=O)N3CCCCC3)c2)c(=O)[nH]c1=O	0	-2	1	2	-7	-1
CC(C)[C@H]1C(=O)Nc2ccccc2N1C(=O)N[C@@H](Cc1ccccc1)C(=O)N[C@H](C(=O)O)c1ccccc1	-1	-1	1	8	-9	4
C#CCN(C[C@H]1[C@H](OC(=O)NCc2ccc(OC)c(OC)c2)[C@H](OC(=O)NCc2ccc(OC)c(OC)c2)C[C@@H](C(=O)OC)[C@H]1C(=O)OC)S(=O)(=O)c1ccc(C)cc1	-3	-1	x	x	x	x
CCN(CC)S(=O)(=O)c1ccc(N/N=C(\C)c2ccc(OC)cc2O)nc1	-6	0	-1	0	91*	4
COc1ccc(C(=O)c2nccc3cc(OC)c(OC)cc23)cc1OC	14*	-2	x	10	x	4
O=C(O)c1coc2ccccc12	x	x	-3	1	0	x
O=C1c2ccccc2C(=O)c2c1cccc2N1CCCC1	-13	-3	-6	3	80*	6
COc1ccc(C2=NN3C(C2)c2ccccc2OC3c2cccs2)cc1 (configuration not stated)	0	40*	9	-3	-13	-2
OCCN1CCN(C(=S)NC2CCCC2)CC1	-1	-5	-1	3	88*	4
CCOc1ccc(NC(=O)NNC(=O)c2cc3ccccc3cc2O)cc1	2	1	0	-8	86*	2
CCc1nnc(NC(=O)CN2C(=O)CCC2=O)s1	1	-2	-3	4	-1	5
Cc1ccc(NC(=O)CCC(=O)N2CCN(S(=O)(=O)c3ccc(C)cc3)CC2)cc1	-2	1	x	2	x	2
CC1CCN(C(=O)CCCC(=O)N2CCC(C)CC2)CC1	-1	-4	-2	-3	-1	-1
Cc1ccc(CNC(=O)CN(C(=O)C2(C)CC(=O)N=C3C=CC=CN32)c2ccc(F)cc2)cc1 (configuration not stated)	1	-1	-1	1	-2	-2
CCOc1cc(S(=O)(=O)N2CCCC2)c(C)cc1C	1	-1	-6	-2	5	-1
SMILES	Rin1-Abl PPI inh	Rpn11 block	TPT1 inh	IDE inh	Calb FLC	IDE act
COCCN(C(=O)CSc1nnc(-c2cccc(C)c2)n1C)c1c(N)n(Cc2ccccc2)c(=O)[nH]c1=O	3	-4	5	2	113*	4
COc1ccc(/C=C/C(=O)NCCCc2ccccc2)cc1	-2	3	1	-3	-18	1
CCCCNc1c(-c2ccc(SC(C)CC)cc2)nc2cnccn12 (configuration not stated)	-3	-32	x	-3	x	20*
Cc1cccc(NC(=S)N/N=C(\c2ccccc2)C(C)C)c1	2	5	3	4	102*	9
CCOC(=O)/C(=N\Nc1cccc(C(F)(F)F)c1)N(CCOC)CCOC	-4	1	-3	2	-7	5
COc1ccc(OC)c(NC(=S)N2CCN(c3ccccn3)CC2)c1	-3	0	3	-1	0	1
CCn1c(CSc2nc3ccccc3s2)nnc1SCC(=O)c1ccc(O)c(O)c1	1	-9	-4	2	105*	-14
COc1ccc(/C(O)=C/c2nc3ccc(C(=O)NCCc4cccc(C)c4)cc3[nH]c2=O)cc1OC	-1	x	67*	9	-4	-7
CCc1cc(C(=O)NNC(=S)Nc2cc(C)ccc2C)cs1	-5	-6	-4	2	99*	-1
O=C(CSc1cccc[n+]1[O-])c1cc(Cl)ccc1Cl	2	5	3	-4	100*	-3
COc1ccc(CC(=O)NC(C)(C)CC(C)=O)cc1OC	1	-4	6	3	-2	7
[O-][N+]1=c2ccc(Nc3ccccc3)cc2=NC12CCCCC2	-13	-13	-6	6	108*	-1
COC(=O)c1ccc(/C=C/C(=O)OCC(=O)NCc2cccs2)cc1	2	2	x	2	x	-1
Oc1ccc(C2=NNC(c3ccc(O)cc3)=NN2)cc1	-1	2	-5	-1	94*	4
CCc1ccccc1NC(=O)CC1SCCNC1=O (configuration not stated)	6	2	1	-16	-1	1
CCCCOc1ccc(C(=O)NNC(=S)NC(=O)CC)cc1	-5	1	0	2	87*	-1
S=C(NCCN1CCOCC1)NC1CCCC1	1	-3	-3	6	51*	4
O=C(OCn1ncc(Cl)c(Cl)c1=O)c1ccccc1Cl	-2	-1	-3	3	108*	5

Bioassay records (PubChem)
